{"source": "paper PMC4552634", "about": "“A New Set of Chemical Starting Points with Plasmodium falciparum Transmission-Blocking Potential for Antimalarial Drug Discovery” (PLoS ONE, 2015)", "note": "Hit rate of the full screen: of about 13,000 compounds, about 3,200 (25%) showed an effect of 50% or more. This is one part of the list.", "data": [{"test_system": "P. falciparum stage V gametocytes", "parameters": "BacTiter-Glo ATP luminescence viability of purified stage V gametocytes in 384-well plates, per cent inhibition versus DMSO", "conditions": "48 h, 5 µM; inhibitor", "units": {"% Inhibition": "%"}, "values": [{"smiles": "Clc1cccc(CNc2nc(NCCc3cnc[nH]3)nc(NC3CCCCC3)n2)c1", "note": "[TCMDC-139735]", "% Inhibition": 0.07512}, {"smiles": "O=S(=O)(NCCN1CCCC1)c1cccc(-c2ccc(CNCc3ccccc3)cc2)c1", "note": "[TCMDC-132240]", "% Inhibition": 108.6}, {"smiles": "Cc1noc(NC(=O)c2sc3ccccc3c2O)c1C", "note": "[TCMDC-124523]", "% Inhibition": 7.208}, {"smiles": "Cc1cccc2[nH]c(-c3ccc(-c4ccc(CN5CCN(CCC#N)CC5)cc4)cc3)nc12", "note": "[TCMDC-133867]", "% Inhibition": -11.37}, {"smiles": "CC(=O)Nc1ccc(OCCCCN(Cc2ccccc2OC(F)(F)F)c2ccc(C(F)(F)F)c(C#N)c2)c(Cl)c1", "note": "[TCMDC-132788]", "% Inhibition": 39.51}, {"smiles": "O=C(NC1CCC(N2CCCC(OCc3ccccc3)C2)CC1)c1cc2ccccc2[nH]1", "note": "(stereo not shown) [TCMDC-132892]", "% Inhibition": 14.17}, {"smiles": "CC1(C)N=C(N)N=C(N)N1OCCOc1ccc2ccccc2c1", "note": "[TCMDC-131609]", "% Inhibition": -8.756}, {"smiles": "O=[N+]([O-])c1ccc(Nc2nc(N/N=C/c3cc(Cl)cc(Cl)c3O)nc(Nc3ccccc3)n2)cc1", "note": "[TCMDC-123854]", "% Inhibition": 16.66}, {"smiles": "CN1CCN(CCCN(Cc2cccc(-c3ccc(CNC4CCCC4)cc3)c2)C(=O)/C=C/c2ccccc2)CC1", "note": "[TCMDC-140544]", "% Inhibition": 99.25}, {"smiles": "CN(C)CCNCc1ccc(-c2cccc(-c3nc4ccccc4[nH]3)c2)cc1", "note": "[TCMDC-132539]", "% Inhibition": 20.35}, {"smiles": "CCOc1cc(C(=O)NC2CC(C)(C)NC(C)(C)C2)ccc1-c1nc2ccc(Cl)cc2[nH]1", "note": "[TCMDC-140404]", "% Inhibition": 39.53}, {"smiles": "CC(C)CNCc1ccc(-c2ccc(CN(C(=O)Nc3ccccc3)C3CCN(Cc4ccccc4)CC3)cc2)cc1", "note": "[TCMDC-140598]", "% Inhibition": 108.5}, {"smiles": "O=c1cc(NCCCNCc2cn(S(=O)(=O)c3ccccc3)c3ccccc23)[nH]c2ccccc12", "note": "[TCMDC-140361]", "% Inhibition": 89.9}, {"smiles": "CC(=O)C=C1CC(=O)N(C[C@@H](O)[C@H]2O[C@@H]3OC(C)(C)O[C@@H]3[C@H]2O)c2ccccc2N1", "note": "[TCMDC-138271]", "% Inhibition": 11.95}, {"smiles": "O=C(/C=C/c1ccc(Cl)c(Cl)c1)NCCCCCN1CCC(CCNC(=O)c2snnc2-c2ccccc2)CC1", "note": "[TCMDC-140007]", "% Inhibition": -18.32}, {"smiles": "CCCC(=O)Nc1ccc(OCCCN(Cc2cccc(C(F)(F)F)c2)c2ccc(C#N)c(C(F)(F)F)c2)cc1", "note": "[TCMDC-135666]", "% Inhibition": 6.029}, {"smiles": "COc1cc(CN2CCC(N3CCc4cc(NC(=O)c5cc(C)on5)ccc43)C2)ccc1F", "note": "(stereo not shown) [TCMDC-135084]", "% Inhibition": -32.41}, {"smiles": "CC[C@H]1CN2CC[C@H]1C[C@@H]2[C@@H](O)c1cc(Cl)nc2ccc(OC)cc12", "note": "[TCMDC-137467]", "% Inhibition": -42.11}, {"smiles": "O=C(/C=C/c1ccc(Cl)c(Cl)c1)NCCCCCN1CCC(NC(=O)Nc2ccc([N+](=O)[O-])cc2)CC1", "note": "[TCMDC-135719]", "% Inhibition": -1.594}, {"smiles": "c1ccc2[nH]c(-c3ccc(-c4ccc(CNCCc5ccncc5)cc4)s3)nc2c1", "note": "[TCMDC-132843]", "% Inhibition": -16.65}, {"smiles": "CCOC(=O)c1c(CSc2ccccc2)oc2cc(CN(C)C)c(O)c(Cl)c12", "note": "[TCMDC-124095]", "% Inhibition": -76.05}, {"smiles": "O=C(c1cccs1)N1CCN(c2ccc([N+](=O)[O-])c(NC3CC3)c2)CC1", "note": "[TCMDC-123877]", "% Inhibition": 88.85}, {"smiles": "COc1c(Br)cc(Br)cc1-c1ccc(CN2C3CCCC2CCC3)[nH]1", "note": "[TCMDC-138965]", "% Inhibition": -8.76}, {"smiles": "Cc1ccc(S(=O)(=O)NC2CCN(CCNC(=O)Nc3cc(C)nc4ccccc34)C2)cc1", "note": "(stereo not shown) [TCMDC-136143]", "% Inhibition": 91.8}, {"smiles": "Cc1c(Cl)cccc1S(=O)(=O)N1CCCCC(c2ccc(C(F)(F)F)cc2)=N1", "note": "[TCMDC-134534]", "% Inhibition": -14.43}, {"smiles": "CN1CCCc2ccc(NC(=O)c3cnc(-c4ccccc4)cn3)cc21", "note": "[TCMDC-141218]", "% Inhibition": -34.46}, {"smiles": "Cc1c2c(nn1-c1ccccc1)C(c1ccccc1)N(c1ccccc1)C2=O", "note": "(stereo not drawn) [TCMDC-131674]", "% Inhibition": -2.033}, {"smiles": "CCOC(=O)c1cc2c(CCN3C(=O)c4ccccc4C3=O)cn(C)c2cc1-c1ccncc1", "note": "[TCMDC-138099]", "% Inhibition": 108.6}, {"smiles": "Cc1[nH]c(C)c(-c2ccc(-c3ccc(OC(F)(F)F)cc3)nc2)c(=O)c1Br", "note": "[TCMDC-136016]", "% Inhibition": 67.89}, {"smiles": "COc1ccc(CN2CCN(CCCCNC(=O)c3ccc(NC(=O)c4ccc(Cl)cc4)cc3)CC2)c(OC)c1", "note": "[TCMDC-138280]", "% Inhibition": 2.758}, {"smiles": "CC1(C)CNCc2cc(NC(=O)/C=C/c3ccc(Cl)cc3)ccc21", "note": "[TCMDC-141909]", "% Inhibition": 92.59}, {"smiles": "COc1ccc(CN2CCC(NCc3ccc(C(F)(F)F)cc3)CC2)cc1", "note": "[TCMDC-141653]", "% Inhibition": 11.64}, {"smiles": "CC(=O)c1c(Cc2ccccc2Cl)c[nH]c1C", "note": "[TCMDC-125433]", "% Inhibition": -14.2}, {"smiles": "CN1CCN(c2cc3c(cc2Cl)CCN3C(=O)Cc2ccc(Cl)c(NC(=O)Nc3cccc(C#N)c3)c2)CC1", "note": "[TCMDC-139474]", "% Inhibition": 3.911}, {"smiles": "Cc1ccc(NC(=O)c2ccnc(N3CCN(c4ccncc4)CC3)c2)cc1F", "note": "[TCMDC-135102]", "% Inhibition": 18.96}, {"smiles": "CCN(CC1CCN(CC2(O)CCOCC2)CC1)c1cc(C)nc(Nc2ccc(Cl)cc2)n1", "note": "[TCMDC-133808]", "% Inhibition": 30.17}, {"smiles": "Cc1ccc(-c2cc3nc4c(c(NCCCn5ccnc5)n3n2)CCC4)cc1", "note": "[TCMDC-124390]", "% Inhibition": 12.49}, {"smiles": "CCCCN1CCN(c2cc(NS(=O)(=O)c3cccc(C(=O)Nc4ccc(C(F)(F)F)cc4)c3)ccc2OC)CC1", "note": "[TCMDC-141779]", "% Inhibition": -16.75}, {"smiles": "COC(=O)c1ccc(NC(=O)Nc2ccc(Cn3ncc(N4CCCNCC4)c(Cl)c3=O)cc2)cc1", "note": "[TCMDC-133315]", "% Inhibition": -30.5}, {"smiles": "COc1ccc(C(C(=O)NC2CCN(C[C@H](O)c3ccnc4ccc(OC)cc34)CC2)N2CCN(Cc3ccccc3)CC2)cc1", "note": "(stereo partly shown) [TCMDC-140987]", "% Inhibition": -16.46}, {"smiles": "O=C(c1cccc(COc2ccc3c(c2)CCN(C2CCCC2)CC3)c1)N1CCN(c2ccncc2)CC1", "note": "[TCMDC-134128]", "% Inhibition": 76.76}, {"smiles": "Oc1cccc2c1CC(NCc1ccccc1)CC2", "note": "(stereo not drawn) [TCMDC-137987]", "% Inhibition": 8.096}, {"smiles": "Cn1cc(C2CCN(CCCCCNC(=O)/C=C/c3ccc(Cl)c(Cl)c3)CC2)c2cc(O)ccc21", "note": "[TCMDC-139364]", "% Inhibition": -26.1}, {"smiles": "COc1cc(Cc2cnc(N)nc2N)ccc1OCC(=O)Nc1ccc(C)cc1", "note": "[TCMDC-138679]", "% Inhibition": 5.317}, {"smiles": "COc1ccc2ncc(F)c(CCN3CC(O)C(CNCc4ccc5c(c4)OCCO5)C3)c2n1", "note": "(stereo not drawn) [TCMDC-136518]", "% Inhibition": 55.46}, {"smiles": "COc1cccc(CNC[C@@H](O)[C@H](Cc2ccccc2)NC(=O)c2cc(NC(C)C)cc(N3CCCCS3(=O)=O)c2)c1", "note": "[TCMDC-135205]", "% Inhibition": 28.03}, {"smiles": "COc1cccc(CN2CCCN(Cc3cccc(NC(=O)c4ccc(-c5ccccc5)cc4)c3)CC2)c1", "note": "[TCMDC-141847]", "% Inhibition": -61.09}, {"smiles": "Oc1cc(Nc2ccnc3cc(-c4ccc(CN5CCCCC5)o4)c(Cl)cc23)c(Cl)cc1F", "note": "[TCMDC-138470]", "% Inhibition": 7.124}, {"smiles": "COc1ccc(Cl)cc1N1CCN(CCCNC(=O)c2ccc(-c3nc4cc(Cl)c(F)cc4[nH]3)cc2)CC1", "note": "[TCMDC-140094]", "% Inhibition": 66.12}, {"smiles": "Cc1ccc(F)cc1S(=O)(=O)Nc1ccc(CCN2CCC(N3CCCCC3)CC2)cc1", "note": "[TCMDC-134088]", "% Inhibition": 60.27}, {"smiles": "Cc1csc(NC(=O)c2cn(-c3ccccc3)nc2-c2cccs2)n1", "note": "[TCMDC-124531]", "% Inhibition": 15.91}, {"smiles": "O=[N+]([O-])c1cccc(NC(=S)N2CCCN(Cc3ccc(C(F)(F)F)cc3)CC2)c1", "note": "[TCMDC-141016]", "% Inhibition": 26.08}, {"smiles": "N=C1C=C(N)C(=O)c2ccccc21", "note": "[TCMDC-141992]", "% Inhibition": 106.9}, {"smiles": "Cc1cc(NCC2CCN(CC3CCCCC3)C2)nc(Nc2ccc(Cl)cc2)n1", "note": "(stereo not drawn) [TCMDC-137020]", "% Inhibition": -71.76}, {"smiles": "O=S(=O)(NCCN1CCCC1)c1ccc(-c2cccc(CNCc3ccccc3)c2)s1", "note": "[TCMDC-132216]", "% Inhibition": 86.1}, {"smiles": "O=C(NCCSCc1c(F)cccc1Cl)c1cnc2c(c1)nc(-c1cnc(-c3ccccc3)[nH]1)n2CCc1cnc[nH]1", "note": "[TCMDC-139691]", "% Inhibition": -6.07}, {"smiles": "Clc1ccc2c(NCCCCCCCCNc3ccnc4cc(Cl)ccc34)ccnc2c1", "note": "[TCMDC-137733]", "% Inhibition": 25.46}, {"smiles": "O=c1cc(NC[C@@H]2CCC[C@@H]2NCc2ccc(Cl)c(Cl)c2)[nH]c2ccccc12", "note": "[TCMDC-139627]", "% Inhibition": -25.41}, {"smiles": "CN1CCCC(CN2CCN(Cc3cccc(-c4ccc(-c5nc6ccccc6[nH]5)cc4)c3)CC2)C1", "note": "(stereo not shown) [TCMDC-133888]", "% Inhibition": 60.97}, {"smiles": "Cc1cc(N[C@@H](Cc2ccccc2)C(=O)NC2CCCC2)nc(NCCOc2ccccc2)n1", "note": "[TCMDC-134755]", "% Inhibition": 31.62}, {"smiles": "FC(F)(F)c1ccc(CNCC2CCN(Cc3ccc4c(c3)OCO4)CC2)cc1", "note": "[TCMDC-141674]", "% Inhibition": 9.475}, {"smiles": "CCN(CCCN1CCCCC1)c1cc(C)nc(Nc2cc(Br)ccc2C)n1", "note": "[TCMDC-132432]", "% Inhibition": 22.76}, {"smiles": "COc1ccc2nccc([C@@H](O)CN3CCC(NC(=O)c4[nH]c5ccccc5c4-c4ccccc4)CC3)c2c1", "note": "[TCMDC-141034]", "% Inhibition": -42.03}, {"smiles": "CN(C)CCNC(=O)c1ccc2c(c1)n(C1CCN(S(=O)(=O)c3ccc(-c4ccccc4)cc3)CC1)c(=O)n2CC1CCCCC1", "note": "[TCMDC-135414]", "% Inhibition": 22.96}, {"smiles": "CNc1ccc(CNCc2ccc(-c3ccc(-c4nc5ccc(F)cc5[nH]4)cc3)cc2)cc1", "note": "[TCMDC-132980]", "% Inhibition": -78.33}, {"smiles": "NC1CCN(c2cnn(Cc3cccc(NC(=O)Nc4ccc(-c5ccccc5)cc4)c3)c(=O)c2Cl)CC1", "note": "[TCMDC-141930]", "% Inhibition": 54.32}, {"smiles": "Cc1noc(C)c1-c1cccc(CNCc2ccc(-c3ccc(-c4nc5cc(F)ccc5[nH]4)cc3)cc2)c1.O=C(O)C(F)(F)F", "note": "[TCMDC-133057]", "% Inhibition": 12.39}, {"smiles": "CS(=O)(=O)CCNc1nccc(N2CCc3ncnc(Nc4ccc(OCc5cccc(F)c5)c(Cl)c4)c3C2)n1", "note": "[TCMDC-135425]", "% Inhibition": 8.296}, {"smiles": "N[C@@H](Cc1ccc(O)cc1)C(=O)NC(c1ccccc1)c1c(O)ccc2ccccc12", "note": "(stereo partly drawn) [TCMDC-141232]", "% Inhibition": 9.479}, {"smiles": "COCCOCCOCCn1ccc2c3c(N)nc(N)nc3ccc21", "note": "[TCMDC-137974]", "% Inhibition": 22.53}]}]}
